Source: PubChem BioAssay (National Center for Advancing Translational Sciences (NCATS))
RORgamma inh = blocks mouse ROR gamma transcriptional activity | Drosophila S2 Gal4-RORgamma UAS-luciferase reporter, 20 h | AID 2551 | hit rate 5.4% among 310,000 | Potency, µM (doses to about 53.6 µM), actives largely listed as inhibitors | P51450; note: nearly all actives have a fitted effect of over 60% in size
Target sequence (P51450 whole entry, looked up, the tested form may be a part): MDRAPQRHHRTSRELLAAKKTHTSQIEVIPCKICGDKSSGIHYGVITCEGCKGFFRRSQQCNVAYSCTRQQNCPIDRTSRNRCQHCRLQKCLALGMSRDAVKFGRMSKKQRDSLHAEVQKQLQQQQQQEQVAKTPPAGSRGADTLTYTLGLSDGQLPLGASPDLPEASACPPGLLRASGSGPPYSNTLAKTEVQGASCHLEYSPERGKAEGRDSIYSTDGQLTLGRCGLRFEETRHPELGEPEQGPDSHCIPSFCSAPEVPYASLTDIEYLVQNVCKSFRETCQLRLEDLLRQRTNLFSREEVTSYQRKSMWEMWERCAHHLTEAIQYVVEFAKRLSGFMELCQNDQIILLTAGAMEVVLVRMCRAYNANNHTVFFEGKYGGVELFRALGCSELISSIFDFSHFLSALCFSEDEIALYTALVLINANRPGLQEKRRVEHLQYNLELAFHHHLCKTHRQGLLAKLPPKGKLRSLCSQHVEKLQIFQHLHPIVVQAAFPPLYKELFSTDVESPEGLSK
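Stable Schneider cell line, Gal4 DNA-binding domain fused to ROR gamma, UAS-luciferase. Cmpd 1 hr RT → CuSO4 700 uM final → 20 hr RT → luciferase reagent 10 min → luminescence.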
Gal4-VP16 FLuc = Gal4-VP16 reporter inhibition counter-screen. Drosophila S2 Gal4-VP16 UAS-luciferase, luminescence, 20 h. Potency, µM (series often up to 53.6 µM), actives largely listed as inhibitors. hit rate 3.5% among 310,000;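 note: Gal4-VP16 expression switched on by copper sulfate through the metallothionein promoter; nearly all actives have a fitted effect of over 50% in size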
DT40 TDP1 no CPT = qHTS for Inhibitors of human tyrosyl-DNA phosphodiesterase 1 (TDP1): qHTS in cells in absence of CPT; hit rate 15% among 420,000; AID 686978, 2013; Potency, µM (top dose mostly 46.2 µM), actives largely listed as inhibitors; DT40 Tdp1-/- hTDP1 cells, no CPT, ATP luminescence, 48 h; note: nearly all actives have a fitted effect of over 55% in size
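Readout: luminescence from CellTiter-Glo after 30 min in the dark at RT. Cells: DT40 Tdp1-/- with stable hTDP1, 400/well. Exposure: compounds alone, ≥48 hr, 37 °C.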
ALOX12 inh = inhibitors of human 12S-lipoxygenase ALOX12; purified 12hLO, xylenol orange hydroperoxide absorbance; hit rate 1.1% among 580,000; AID 1671190; Potency, µM (doses to about 108 µM), actives largely listed as inhibitors; P18054
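Purified human 12hLO at 150 nM in 25 mM Hepes, 0.01% Triton X-100, pH 7.0, preincubated 15 min at room temperature with compound. Reaction started with 40 uM arachidonic acid, 30 min at room temperature. Hydroperoxide measured by Fe-xylenol orange, 573/405 nm absorbance ratio.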
ELG1 DNA repair = blocks ELG1-dependent DNA repair in HEK293T cells; AID 504467; hit rate 2.3% among 330,000; HEK293T ELG1-luciferase reporter, luminescence, 16 h; DNA damage induced by 5-fluorouridine; Potency, µM (highest dose often 46.1 µM), most hits filed as inhibitors; note: nearly all actives have a fitted effect of over 55% in size
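Step one: seed 2,000 cells per well. Step two: pin-transfer compound or DMSO alongside 5-fluorouridine. Step three: incubate 16 hr, 37 °C, 5% CO2. Step four: add ONE-Glo, wait 30 min, read luminescence.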
TDP1 cell CPT = growth inhibition of DT40 Tdp1-/-;hTDP1 cells with camptothecin (screen for TDP1 inhibitors); Potency, µM (titrated, usually from 46.2 µM), hits mostly inhibitors; AID 686979; chicken DT40 Tdp1-/-;hTDP1 cells + 20 nM CPT, ATP luminescence, 48 h; hit rate 12% among 420,000; note: nearly all actives have a fitted effect of over 55% in size
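Cell growth measured by CellTiter-Glo luminescence after a minimum 48 h, 37 C compound exposure with 20 nM CPT in Tdp1-knockout DT40 cells stably expressing hTDP1, seeded 400/well; qHTS titration format.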
Hits are given with their value; 0 = inactive; ? = inconclusive; - = no result given; [ ] = dose if it differs, or a comment. Rows were chosen to be rich in hits. Some 15% of all compounds tested hit in one or more screens of this group. Calls come from the whole dose curve; as a rule, active = well fitted curve in the direction sought with a large enough effect; inconclusive = small, poorly fitted or top-dose-only effect, or another doubt; inactive = no such curve, though single readings can be large; an effect the other way counts as inactive or inconclusive.

SMILES | RORgamma inh | Gal4-VP16 FLuc | DT40 TDP1 no CPT | ALOX12 inh | ELG1 DNA repair | TDP1 cell CPT
O=C(O)c1cccc(NC(=S)NC(=O)c2ccncc2)c1 | 0 | 0 | 0 | ? | 0 | ?
Cc1c(Cl)cccc1NC(=S)NCc1ccccc1 | - | - | ? | ? | - | 0
C=Cc1ccc(COc2ccc3c(=O)c(Oc4ccccc4OC)coc3c2)cc1 | - | - | - | 0 | - | -
Cc1ccc(-c2csc3ncnc(-n4cnc5ccccc54)c23)cc1 | ? | ? | 18µM | 0 | 10µM | ?
Cc1ccc(/C=N/n2c(-c3cccnc3)n[nH]c2=S)s1 | 7.1µM | ? | 0 | ? | 0 | 0
COC(=O)c1cc(S(=O)(=O)Nc2ccccc2F)c[nH]1 | - | - | - | 0 | - | -
COc1ccccc1Cc1c(-c2ccc(C)cc2)nc2ccc(Br)cn12 | - | - | 23.1µM | 0 | - | 20.6µM
CCCNC(=O)c1ccccc1NC(=O)c1ccc2c(c1)NC(=O)C(C)S2 (configuration not stated) | 0 | 0 | 6.5µM | 0 | ? | 10µM
Cc1ccc(S(=O)(=O)/N=C2/NC(=O)/C(=C/c3ccccc3)S2)cc1 | ? | 0 | ? | 13µM | 0 | 0
COc1ccc(Cn2nnnc2C(C(C)C)N(Cc2ccco2)Cc2cccs2)cc1 (configuration not stated) | 0 | 0 | ? | 0 | 0 | ?
COc1ccc(S(=O)(=O)Nc2nc3ccccc3nc2Nc2cccc(C(F)(F)F)c2)cc1 | - | - | - | 0 | - | -
Cc1cc(Br)cc(C)c1NC(=O)c1sc2ncn(Cc3cccc(F)c3)c(=O)c2c1C | - | - | 18µM | ? | - | 16µM
Oc1c(Br)cc(Br)cc1/C=N/c1nccs1 | - | - | 18.4µM | 0 | 0 | ?
Cc1nn(-c2ccccc2)c(Cl)c1/C=N/NC(=O)c1ccc(NS(=O)(=O)c2cccs2)cc1 | 0 | 0 | - | - | ? | -
CC(C)(C)n1nnnc1C(c1cccnc1)N(Cc1ccccc1)Cc1cccs1 (configuration not stated) | ? | ? | ? | ? | 0 | ?
CCC(=O)N1c2ccc(S(=O)(=O)NC3CCCCC3)cc2CC1C (configuration not stated) | 0 | 0 | ? | 0 | 0 | 21µM
CCc1ccc2[nH]cc(C(=O)OCCOC)c(=O)c2c1 | 0 | 0 | 23.1µM | 0 | 0 | ?
CCC(=O)N1CCc2cc(S(=O)(=O)NCCC(=O)N3CCN(c4ccccn4)CC3)ccc21 | 0 | 0 | ? | 0 | 0 | 0
CCOC(=O)c1c(NC(=O)C(C)Sc2cn(CCNC(=O)c3ccc(OC)cc3)c3ccccc23)sc2c1CCC2 (configuration not stated) | - | - | ? | 0 | - | 21µM
COc1cc(C2C(C(=O)OC(C)C)=C(C)N=C3SCCC(=O)N32)ccc1OCc1ccccc1 (configuration not stated) | - | - | 29µM | 0 | - | 13µM
O=c1oc2ccccc2nc1/C=C(\O)c1ccccc1 | 0 | 0 | ? | 0 | 0 | ?
COc1ccc(CNc2ccnc(-c3cccnc3)n2)c(OC)c1 | ? | 0 | ? | 45µM | - | 23µM
CCCCNC(=S)NNC(=O)c1csc2ccccc12 | 0 | 0 | 26µM | 0 | 0 | ?
CC1CCC(C(=O)Nc2ccc3ccccc3c2)CC1 (configuration not stated) | - | - | - | 0 | - | -
COC(=O)c1scc(-c2ccccc2)c1S(=O)(=O)Nc1ccc(C)c(Cl)c1 | - | - | ? | 0 | - | ?
SMILES | RORgamma inh | Gal4-VP16 FLuc | DT40 TDP1 no CPT | ALOX12 inh | ELG1 DNA repair | TDP1 cell CPT
CCCCN1CC(COCc2ccccc2)Oc2cc(Br)ccc2S1(=O)=O (configuration not stated) | - | - | ? | 0 | - | ?
COc1cc(C(=O)N2CCc3c([nH]c4ccccc34)C2c2ccc(F)cc2)cc(OC)c1OC (configuration not stated) | - | - | 14.6µM | 0 | - | 13µM
O=C(Nc1ccc(Cl)cc1C(F)(F)F)c1ccc(Cl)cc1Cl | - | - | - | 0 | - | -
CC(C)(C)NC(=O)NCc1cc2n(n1)CCCN(C(=O)C1CCC1)C2 | - | - | - | 0 | - | -
CC(C)CC1=NN(C(=O)c2ccncc2)C(O)(C(F)(F)F)C1 (configuration not stated) | 0 | ? | 3.3µM | 0 | ? | 2.9µM
Cc1cc(C)c(NC(=S)N(CCN(C)C)Cc2cccs2)c(C)c1 | 0 | 0[10 µM] | ? | ? | ? | ?
COc1ccc(OC)c(CC(NC(C)=O)C(=O)NC2CCN(c3c(Cc4ccccc4)c(C)nc4ncnn34)CC2)c1 (configuration not stated) | 0 | 0 | ? | 0 | 23µM | 0
COc1cccc(C(=O)Nc2ccc3oc(-c4ccccc4)cc(=O)c3c2)c1 | - | - | - | 0 | - | -
O=C1N(C2CCN(S(=O)(=O)c3ccccc3)CC2)C(c2ccncc2)C12CCCCC2 (configuration not stated) | - | - | - | 0 | - | -
Cc1cnc(NC(=O)CCc2ccccc2)s1 | 0[1.91 µM] | 0 | 8.2µM | 0 | ? | 16µM
Cn1c(CSCc2ccccc2)nnc1SCC(=O)Nc1nccs1 | 0 | 0 | 0 | 0 | ? | 0
CC(C)CC(=O)Nc1nc(=S)ss1 | 0 | 0 | 10µM | ? | 0 | ?
Cc1nc(-c2ccc(S(=O)(=O)Nc3ccc(C(C)C)cc3)cc2)co1 | - | - | - | 0 | - | -
C=Cc1ccc(COc2ccc3c(=O)c(-c4ccccc4OC)coc3c2)cc1 | - | - | - | 0 | - | -
O=C(CNCCc1ccc(Cl)cc1Cl)NCc1ccco1 | 0 | 0 | 0 | 0 | 0 | 0
Cc1ccc(C)c(S(=O)(=O)Nc2cc(SCC(=O)O)c(O)c3ccccc23)c1 | 0[10 µM] | 14µM | 6.5µM | - | ? | 5.8µM
COc1ccc2[nH]c(C)c(CCNc3ccc(C(F)(F)F)cc3[N+](=O)[O-])c2c1 | 0 | 0 | 29.1µM | 0 | ? | ?
CCN1CC(c2ccccc2)CC2(CCN(C(=O)COC)CC2)C1 (configuration not stated) | - | - | - | 0 | - | -
CCOc1ccccc1CNC(=O)CN1C(=O)c2cccnc2Oc2ccc(Cl)cc21 | - | - | 16.4µM | ? | - | ?
CCCNC(=O)c1ccc(COc2ccc(C(C)(C)C)cc2)o1 | 0 | ? | 13µM | 0 | 0 | ?
CCc1cccc(-n2c(SCC(=O)NC(C)c3cc4ccccc4o3)nnc2N2CCOCC2)c1 (configuration not stated) | - | - | - | 0 | - | -
FC(F)(F)c1cnc(Sc2nnc3ccccn23)c(Cl)c1 | - | - | - | 0 | - | -
Cc1onc(-c2ccccc2Cl)c1C(=O)NCc1cccnc1 | 0 | 0 | 0 | 0 | 0 | 0
CCOc1ccc(NCc2cccn2-c2nnc(N3CCC(C(=O)NCc4ccccc4Cl)CC3)s2)cc1 | - | - | 12µM | 0 | - | 0
O=c1c[n+]([O-])c2ccccc2n1OCc1c(F)cccc1F | 0 | 0 | 20.6µM | 0 | 0 | 13µM
